Reference: PubChem BioAssay
The source made the active and inactive calls.

Columns and labels:
[1] = system: PRMT1 (protein arginine N-methyltransferase 1); experiment: PRMT1 binders on small-molecule microarrays, primary screen, biochemical, small-molecule microarray, 635 nm fluorescence (AID 1088); details: small-molecule microarray binding, higher = more signal;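 further: binding of Prmt1 protein to compounds spotted on small-molecule microarray slides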
[2] = yeast growth modulation, basal conditions, primary screen, YJM789 clinical isolate, OD600, 24 h (AID 1089);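 further: growth of clinical yeast isolate S. cerevisiae YJM 789 seeded 1000 cells per well; test concentration not given here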; details: S. cerevisiae YJM789 growth, higher = more signal, called active from +8 up or from −8 down
[3] = fission yeast growth modulation, primary screen, strain 972, OD600, 24 h, no modulator (AID 1090);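 further: basal condition with compound alone and no growth modifier present; test concentration not given here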; details: S. pombe 972 growth, higher = more signal, called active from +8 up or from −8 down
[4] = S. cerevisiae growth modulation with rapamycin, primary screen, strain BY4716, OD600, 96 h (AID 1091); details: higher = more signal, called active from +8 up or from −8 down; further: test concentration not given here
[5] = biological target: Torsin-1A-interacting protein 2 (Homo sapiens) (UniProt Q8NFQ8); experiment: LULL1 binders on small-molecule microarray, primary screen, cell lysate, human LULL1 lysate, 635/667 nm fluorescence (AID 1092); details: hLULL1 lysate binding, 635 nm fluorescence, higher = more signal;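 further: probe is lysate of COS7 cells overexpressing human LULL1; score merges per-feature 667 nm fluorescence with signal-to-noise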
Torsin-1A-interacting protein 2 (Homo sapiens), sequence (Q8NFQ8 whole entry, looked up): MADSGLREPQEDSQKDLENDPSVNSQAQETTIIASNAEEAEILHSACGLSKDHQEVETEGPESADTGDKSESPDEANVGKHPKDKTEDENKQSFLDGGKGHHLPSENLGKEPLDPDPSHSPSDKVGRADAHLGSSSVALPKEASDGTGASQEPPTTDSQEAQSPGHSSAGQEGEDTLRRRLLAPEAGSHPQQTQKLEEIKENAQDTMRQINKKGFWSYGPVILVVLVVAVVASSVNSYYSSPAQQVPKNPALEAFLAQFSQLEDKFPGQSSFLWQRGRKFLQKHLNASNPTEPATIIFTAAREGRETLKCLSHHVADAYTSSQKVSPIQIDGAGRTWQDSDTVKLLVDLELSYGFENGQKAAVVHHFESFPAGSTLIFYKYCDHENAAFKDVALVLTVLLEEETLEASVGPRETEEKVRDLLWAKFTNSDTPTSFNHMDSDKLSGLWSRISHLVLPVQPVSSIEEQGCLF

[6] = E. coli growth modulation, two-sided OD650, primary screen, E. coli filamentation project, strain DRC41, 24 h (AID 1093); details: OD650, 24 h, higher = more signal, called active from +8 up or from −8 down;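 further: MC1000 strain lacking acrAB efflux and sulA so SOS filamentation is blocked; test concentration not given here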
[7] = small-molecule microarray binders of probe aLefty2, primary screen, biochemical, biotinylated probe, 635/667 nm fluorescence (AID 1094); details: higher = more signal;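 further: score merges spot fluorescence near 667 nm with spot signal-to-noise ratio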
[8] = system: Noggin (protein binding on small-molecule microarray); experiment: Noggin binders on small-molecule microarray, primary screen, biochemical, 635/667 nm fluorescence (AID 1095); details: 635 nm fluorescence, higher = more signal;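 further: score merges 667 nm feature fluorescence with signal to noise over triplicate slides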
[9] = biological target: Neurogenic locus notch homolog protein 3 (Homo sapiens) (UniProt Q9UM47); experiment: NOTCH3 binders on small-molecule microarray, primary screen, biochemical, 635/667 nm fluorescence (AID 1096); details: NOTCH3 binding, 635 nm fluorescence, higher = more signal
Neurogenic locus notch homolog protein 3 (Homo sapiens), sequence (Q9UM47 whole entry, looked up): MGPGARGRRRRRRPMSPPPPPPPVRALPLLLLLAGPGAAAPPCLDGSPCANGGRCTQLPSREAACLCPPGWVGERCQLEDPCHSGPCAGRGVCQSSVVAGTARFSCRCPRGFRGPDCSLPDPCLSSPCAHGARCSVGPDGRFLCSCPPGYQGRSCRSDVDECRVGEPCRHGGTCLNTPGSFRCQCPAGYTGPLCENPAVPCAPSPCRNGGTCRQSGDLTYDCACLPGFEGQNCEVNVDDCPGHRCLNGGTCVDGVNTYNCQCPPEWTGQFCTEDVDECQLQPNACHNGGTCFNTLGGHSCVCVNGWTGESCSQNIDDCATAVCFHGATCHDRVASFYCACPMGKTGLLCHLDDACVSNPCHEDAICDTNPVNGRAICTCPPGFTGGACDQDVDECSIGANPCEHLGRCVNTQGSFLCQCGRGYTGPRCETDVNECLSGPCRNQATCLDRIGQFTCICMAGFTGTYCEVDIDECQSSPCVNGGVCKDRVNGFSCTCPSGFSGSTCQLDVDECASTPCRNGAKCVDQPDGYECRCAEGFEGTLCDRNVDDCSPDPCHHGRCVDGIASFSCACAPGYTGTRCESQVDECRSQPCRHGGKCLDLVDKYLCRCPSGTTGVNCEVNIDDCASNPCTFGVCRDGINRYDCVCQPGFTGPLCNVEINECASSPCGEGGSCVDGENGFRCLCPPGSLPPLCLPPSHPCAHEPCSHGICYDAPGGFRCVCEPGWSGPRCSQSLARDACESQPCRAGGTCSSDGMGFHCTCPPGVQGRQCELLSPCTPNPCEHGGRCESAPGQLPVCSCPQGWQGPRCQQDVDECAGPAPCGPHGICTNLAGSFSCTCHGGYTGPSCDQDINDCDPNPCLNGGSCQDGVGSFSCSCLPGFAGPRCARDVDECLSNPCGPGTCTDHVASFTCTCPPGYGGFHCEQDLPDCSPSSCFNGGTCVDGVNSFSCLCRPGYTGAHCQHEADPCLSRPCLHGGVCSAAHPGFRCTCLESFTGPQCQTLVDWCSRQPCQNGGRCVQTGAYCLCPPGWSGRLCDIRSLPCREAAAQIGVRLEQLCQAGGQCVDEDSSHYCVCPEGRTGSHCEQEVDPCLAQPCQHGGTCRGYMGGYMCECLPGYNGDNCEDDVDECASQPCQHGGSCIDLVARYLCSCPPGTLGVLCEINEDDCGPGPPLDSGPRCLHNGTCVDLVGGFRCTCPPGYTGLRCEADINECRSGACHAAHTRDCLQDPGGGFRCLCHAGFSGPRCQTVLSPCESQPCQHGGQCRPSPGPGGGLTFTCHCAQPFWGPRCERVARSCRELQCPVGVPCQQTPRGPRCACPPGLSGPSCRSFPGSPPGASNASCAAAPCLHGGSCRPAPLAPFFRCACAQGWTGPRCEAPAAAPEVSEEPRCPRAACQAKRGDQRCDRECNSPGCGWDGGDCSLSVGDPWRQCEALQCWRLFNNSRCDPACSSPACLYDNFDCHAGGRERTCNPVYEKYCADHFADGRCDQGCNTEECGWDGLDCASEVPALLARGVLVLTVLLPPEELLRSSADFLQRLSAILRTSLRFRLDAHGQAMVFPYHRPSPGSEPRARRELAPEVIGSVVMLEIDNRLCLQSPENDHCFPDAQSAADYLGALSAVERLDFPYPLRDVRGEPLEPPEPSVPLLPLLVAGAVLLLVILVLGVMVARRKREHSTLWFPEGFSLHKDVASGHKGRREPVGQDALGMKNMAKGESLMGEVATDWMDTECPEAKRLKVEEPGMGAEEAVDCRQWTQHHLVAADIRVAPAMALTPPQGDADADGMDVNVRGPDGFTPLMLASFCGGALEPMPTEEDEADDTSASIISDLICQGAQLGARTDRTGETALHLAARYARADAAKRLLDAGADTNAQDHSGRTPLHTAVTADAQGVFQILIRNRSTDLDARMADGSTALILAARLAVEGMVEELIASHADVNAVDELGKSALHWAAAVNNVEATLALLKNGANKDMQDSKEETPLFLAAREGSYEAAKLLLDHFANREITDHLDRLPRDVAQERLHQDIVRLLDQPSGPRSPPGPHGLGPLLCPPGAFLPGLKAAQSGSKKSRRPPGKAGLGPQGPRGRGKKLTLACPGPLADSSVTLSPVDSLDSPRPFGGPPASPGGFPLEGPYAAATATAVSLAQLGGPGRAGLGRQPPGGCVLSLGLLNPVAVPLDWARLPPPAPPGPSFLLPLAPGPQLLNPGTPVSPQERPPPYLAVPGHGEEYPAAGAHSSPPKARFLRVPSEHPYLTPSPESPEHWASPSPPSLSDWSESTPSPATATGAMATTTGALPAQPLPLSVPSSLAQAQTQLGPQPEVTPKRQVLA

[10] = small-molecule microarray binders of probe aEGFR, primary screen, biochemical, biotinylated probe, 635/667 nm fluorescence (AID 1097); details: higher = more signal;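 further: probe is a biotinylated anti-EGFR antibody binding compounds printed on slides; score combines fluorescence near 667 nm and signal to noise of each spot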
[11] = system: Plasmodium falciparum Sir2 (PF13_0152, Sir2A); experiment: pfSir2 binders on small-molecule microarrays, primary screen, biochemical, small-molecule microarray, 635 nm fluorescence (AID 1098); details: small-molecule microarray binding, fluorescence 635 nm; higher = more signal;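 further: score merges spot fluorescence intensity with its signal-to-noise ratio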
[12] = small-molecule microarray binders of probe aDKK1, primary screen, biochemical, biotinylated probe, 635/667 nm fluorescence (AID 1099); details: higher = more signal;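 further: score merges 667nm spot fluorescence with signal to noise across triplicate slides; reference of the scale not given here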
[13] = small-molecule microarray binders of probe aCHRDL2, primary screen, biochemical, biotinylated probe, 635/667 nm fluorescence (AID 1100); details: higher = more signal
[14] = splicing luciferase reporter signal modulators, primary screen, spliceosome inhibition project, cell-based, HEK293, splice +/- reporter (AID 1101); details: luminescence, 24 h, higher = more signal, called active from +8 up or from −8 down;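 further: HEK293 cells carrying a splicing-competent luciferase reporter gene; test concentration not given here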
[15] = biological target: Fibroblast growth factor 10 (Homo sapiens) (UniProt O15520); experiment: FGF10 binders on small-molecule microarrays, primary screen, biochemical, small-molecule microarray, 635 nm fluorescence (AID 1102); details: FGF10 binding, fluorescence 635 nm, higher = more signal
Fibroblast growth factor 10 (Homo sapiens), sequence (O15520 whole entry, looked up): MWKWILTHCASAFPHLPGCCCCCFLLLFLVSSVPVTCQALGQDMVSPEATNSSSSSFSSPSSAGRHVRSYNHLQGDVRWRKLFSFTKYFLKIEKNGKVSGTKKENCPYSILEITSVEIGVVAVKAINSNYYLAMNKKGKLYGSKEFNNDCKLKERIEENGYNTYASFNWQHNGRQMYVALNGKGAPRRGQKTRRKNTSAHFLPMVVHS

[16] = system: glycogen synthase kinase-3 (GSK3A per assay name; protocol says GSK3B); experiment: GSK3 binders on small-molecule microarrays, primary screen, biochemical, small-molecule microarray, 635 nm fluorescence, GSK3A (AID 1103); details: small-molecule microarray binding, fluorescence 635 nm; higher = more signal; further: the record names both GSK3A and GSK3B
[17] = biological target: Epidermal growth factor receptor (Homo sapiens) (UniProt P00533); experiment: EGFR binders on small-molecule microarrays, primary screen, biochemical, small-molecule microarray, 635 nm fluorescence (AID 1104); details: EGFR binding, higher = more signal;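 further: score merges 667 nm emission intensity with spot signal to noise over triplicate slides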
Epidermal growth factor receptor (Homo sapiens), sequence (P00533 whole entry, looked up): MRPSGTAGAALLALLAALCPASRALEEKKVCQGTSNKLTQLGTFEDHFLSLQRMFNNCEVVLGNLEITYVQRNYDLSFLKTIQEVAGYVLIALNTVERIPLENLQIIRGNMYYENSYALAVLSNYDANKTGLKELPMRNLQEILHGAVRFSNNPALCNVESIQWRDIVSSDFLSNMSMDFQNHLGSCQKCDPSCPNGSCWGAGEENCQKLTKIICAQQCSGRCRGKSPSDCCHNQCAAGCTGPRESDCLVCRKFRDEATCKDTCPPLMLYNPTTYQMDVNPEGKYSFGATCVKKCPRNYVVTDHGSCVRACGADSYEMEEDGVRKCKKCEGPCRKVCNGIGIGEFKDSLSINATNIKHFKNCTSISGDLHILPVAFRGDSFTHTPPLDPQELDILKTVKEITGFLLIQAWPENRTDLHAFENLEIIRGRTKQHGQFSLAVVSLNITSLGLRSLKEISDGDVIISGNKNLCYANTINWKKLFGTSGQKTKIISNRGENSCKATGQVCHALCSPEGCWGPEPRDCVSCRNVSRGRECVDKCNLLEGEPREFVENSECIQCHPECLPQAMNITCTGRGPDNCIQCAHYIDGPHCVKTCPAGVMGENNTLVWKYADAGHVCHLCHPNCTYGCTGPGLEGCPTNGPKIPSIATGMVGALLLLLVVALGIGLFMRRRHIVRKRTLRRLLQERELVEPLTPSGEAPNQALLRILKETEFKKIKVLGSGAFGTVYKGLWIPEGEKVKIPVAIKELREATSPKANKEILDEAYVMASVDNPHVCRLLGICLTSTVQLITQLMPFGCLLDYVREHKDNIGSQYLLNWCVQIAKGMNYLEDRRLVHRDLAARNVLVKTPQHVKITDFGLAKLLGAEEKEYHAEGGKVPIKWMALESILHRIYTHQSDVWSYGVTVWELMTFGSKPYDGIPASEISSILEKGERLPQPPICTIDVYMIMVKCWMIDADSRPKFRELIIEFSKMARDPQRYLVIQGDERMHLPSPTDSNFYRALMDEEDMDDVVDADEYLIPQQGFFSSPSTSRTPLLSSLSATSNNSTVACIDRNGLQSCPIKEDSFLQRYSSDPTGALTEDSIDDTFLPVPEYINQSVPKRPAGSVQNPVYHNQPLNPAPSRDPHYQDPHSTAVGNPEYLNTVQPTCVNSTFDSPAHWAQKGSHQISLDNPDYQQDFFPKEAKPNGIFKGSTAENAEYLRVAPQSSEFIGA

[18] = biological target: Follistatin-related protein 3 (Homo sapiens) (UniProt O95633); experiment: FSTL3 binders on small-molecule microarrays, primary screen, biochemical, small-molecule microarray, 635 nm fluorescence (AID 1105); details: FSTL3 binding, higher = more signal;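 further: score merges emission near 667 nm and signal to noise per printed spot across three slides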
Follistatin-related protein 3 (Homo sapiens), sequence (O95633 whole entry, looked up): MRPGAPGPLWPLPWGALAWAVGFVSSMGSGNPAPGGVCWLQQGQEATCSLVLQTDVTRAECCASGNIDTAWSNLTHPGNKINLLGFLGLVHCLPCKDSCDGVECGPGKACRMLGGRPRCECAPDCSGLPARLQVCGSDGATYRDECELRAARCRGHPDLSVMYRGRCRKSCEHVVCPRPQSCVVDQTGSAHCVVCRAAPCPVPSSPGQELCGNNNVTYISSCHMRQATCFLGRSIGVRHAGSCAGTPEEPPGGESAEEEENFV

[19] = biological target: Dickkopf-related protein 1 (Homo sapiens) (UniProt O94907); experiment: DKK1 binders on small-molecule microarrays, primary screen, biochemical, small-molecule microarray, 635 nm fluorescence scan (AID 1106); details: DKK1 binding, higher = more signal;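 further: score merges emission near 667 nm with signal to noise over three replicate slides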
Dickkopf-related protein 1 (Homo sapiens), sequence (O94907 whole entry, looked up): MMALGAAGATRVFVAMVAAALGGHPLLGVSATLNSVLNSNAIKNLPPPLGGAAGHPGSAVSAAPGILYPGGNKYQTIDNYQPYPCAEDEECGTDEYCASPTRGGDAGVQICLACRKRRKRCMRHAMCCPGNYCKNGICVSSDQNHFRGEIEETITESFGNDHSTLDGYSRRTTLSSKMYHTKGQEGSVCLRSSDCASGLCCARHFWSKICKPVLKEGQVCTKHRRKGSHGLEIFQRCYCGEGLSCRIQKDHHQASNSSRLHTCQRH

[20] = system: Inhibin beta A chain (activin A); experiment: INHBA (activin A) binders on microarrays, primary screen, biochemical, small-molecule microarray, 635 nm fluorescence scan (AID 1107); details: small-molecule microarray binding, higher = more signal;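 further: mouse activin A protein probed at 4.33 µg/mL on printed slides; score merges bound-protein fluorescence near 667 nm with spot signal-to-noise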

SMILES	composite z-score [1]	z-score [2]	z-score [3]	z-score [4]	composite z-score [5]	z-score [6]	composite z-score [7]	composite z-score [8]	composite z-score [9]	composite z-score [10]	composite z-score [11]	composite z-score [12]	composite z-score [13]	z-score [14]	composite z-score [15]	composite z-score [16]	composite z-score [17]	composite z-score [18]	composite z-score [19]	composite z-score [20]
CC(=O)C[C@H](O)[C@@H](NC(=O)OC(C)(C)C)C(C)C	-0.402	-0.498 (inactive)	-0.644 (inactive)	0.0836 (inactive)	-1.18	-0.972 (inactive)	-0.214	-0.198	-0.0052	-0.171	-0.276	-0.186	-0.306	-0.797 (inactive)	-0.456	-1.45	-0.397	-0.441	-0.31	0.123
CC1CC/C=C\[C@H]2OC34C=CCN(C(C)C)C(=O)[C@H]3N(CCCO)C(=O)[C@@H]4C2C(=O)O1 (stereo not given in full)	1.04	-1.36 (inactive)	-1.14 (inactive)	-0.24 (inactive)	1.29	1.14 (inactive)	0.131	-1.42	-0.344	-0.214	1.29	-0.268	0.0886	-0.037 (inactive)	-0.79	-0.785	-1.74	-1.21	-1.23	-0.476
CCOC(=O)NN=C1C[C@@H](O)[C@@H](O)[C@@H]2[C@@H]3C(=O)N(CC)C(=O)[C@@H]3CC[C@@H]12	0.268	-0.846 (inactive)	0.0572 (inactive)	-0.293 (inactive)	1.31	-0.319 (inactive)	-0.176	0.299	0.905	0.0082	0.163	-0.407	-0.263	0.379 (inactive)	0.664	0.434	0.684	0.518	0.14	-0.232
CC(C)=NOCc1ccc(-c2cc(-c3ccccc3)no2)cc1	-1.06	0.237 (inactive)	0.256 (inactive)	0.213 (inactive)	0.108	0.383 (inactive)	-0.252	0.429	0.152	-0.163	0.0628	-0.285	-0.515	0.468 (inactive)	0.356	0.283	0.279	-0.026	0.32	0.216
C=CC[C@]1(C(=O)NCc2ccccc2)N=C(c2ccc(OCCCO)cc2)O[C@H]1c1ccccc1	1.55	0.159 (inactive)	-0.46 (inactive)	6.37 (inactive)	3.28	0.568 (inactive)	-0.0238	0.119	0.778	-0.137	0.689	0.213	1.06	0.332 (inactive)	0.462	0.165	-0.29	0.291	-0.328	0.173
CCCCC(=C=CC[C@H](O)c1ccccc1OCCO)C[C@H](O)COCc1ccccc1	-0.0855	0.115 (inactive)	-0.729 (inactive)	-0.659 (inactive)	1.03	0.0754 (inactive)	-0.145	-0.142	-0.171	-0.12	1.45	-0.001	0.309	-0.139 (inactive)	0.0624	-0.285	-0.792	-0.349	-0.355	0.778
COc1ccc(-c2ccc3c(n2)CCCN3CC(O)CN2CCCc3nc(C)c(C)cc32)cc1 (stereo not given)	1.43	0.0222 (inactive)	-0.411 (inactive)	-1.43 (inactive)	1.13	0.682 (inactive)	0.429	0.824	1.1	0.243	0.879	0.323	0.386	-0.155 (inactive)	0.817	0.871	0.691	0.995	1.39	1.6
CCCC[C@@H]1C[C@H]1[C@@H](NS(=O)(=O)c1cccc2cccnc12)c1ccc(-c2ccccc2)cc1	-1.42	0.0994 (inactive)	1.16 (inactive)	0.676 (inactive)	1.26	-0.781 (inactive)	0.0141	-0.696	0.32	-0.0728	-0.383	0.583	1.09	1.19 (inactive)	0.0068	-0.356	-1.26	-0.417	-0.475	0.76
Cn1cccc1C(O)C1C=CC2C(=O)NC(=O)C2N1Nc1ccccn1 (stereo not given)	0.408	0.0886 (inactive)	1.23 (inactive)	0.0533 (inactive)	-0.503	-0.975 (inactive)	-0.19	-0.0645	-0.929	0.0865	0.71	0.0275	0.0176	1.36 (inactive)	-0.121	-0.0788	0.459	0.533	0.133	1.49
COC(=O)[C@H](C)NC(=O)CCC1CC(OC(=O)NCCc2ccc(F)cc2)CC2(CCCC(COC(=O)NCCc3ccc(Cl)cc3)O2)O1 (stereo not given in full)	1.24	0.86 (inactive)	0.812 (inactive)	1.2 (inactive)	2.39	0.126 (inactive)	-0.0237	0.244	1.12	-0.0989	0.316	0.0144	-0.615	-0.137 (inactive)	1.07	0.987	0.344	1.29	1.05	0.0063
CCOC(=O)C1=CC[C@H]2C(=O)N(CC)C(=O)[C@@H]12	0.863	-0.348 (inactive)	1.77 (inactive)	0.816 (inactive)	1.08	-0.233 (inactive)	-0.181	0.344	1	0.125	0.762	-0.146	-0.242	-0.253 (inactive)	1.07	0.947	0.0746	0.933	0.0851	0.666
